Data on 47 molecules can be found in PubChem BioAssay.

The target in assay [1] is Tumor necrosis factor receptor superfamily member 10B (Homo sapiens) (UniProt O14763). The assay is described as follows: caspase-8 TRAIL sensitization, hit retest, confirmation, cell-based, NB7+caspase-8, with/without TRAIL, luminescence panel (AID 651596). As to conditions: NB7 neuroblastoma + caspase-8, TRAIL sensitization, luminescence viability, with TRAIL, mean of runs, at 10 µM, stronger effect = higher value; in the data active = activity above about 50%; inactive = the rest.
Chain of Tumor necrosis factor receptor superfamily member 10B (Homo sapiens) (O14763 whole entry, looked up): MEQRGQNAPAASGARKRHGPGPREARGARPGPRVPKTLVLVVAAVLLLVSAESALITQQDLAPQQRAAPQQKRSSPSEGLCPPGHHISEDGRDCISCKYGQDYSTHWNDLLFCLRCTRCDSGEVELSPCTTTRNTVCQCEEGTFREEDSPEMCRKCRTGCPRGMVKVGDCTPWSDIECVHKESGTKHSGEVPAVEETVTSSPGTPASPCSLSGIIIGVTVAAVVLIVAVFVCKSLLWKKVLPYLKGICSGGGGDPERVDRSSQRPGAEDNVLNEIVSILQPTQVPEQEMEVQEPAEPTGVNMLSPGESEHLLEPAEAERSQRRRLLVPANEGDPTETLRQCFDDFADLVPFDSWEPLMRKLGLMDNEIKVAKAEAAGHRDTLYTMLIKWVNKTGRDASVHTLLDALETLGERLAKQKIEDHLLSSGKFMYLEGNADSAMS

Assay in assay [2]: as above
The following applies: NB7 neuroblastoma + caspase-8, without TRAIL, luminescence viability, without TRAIL, mean of runs, at 10 µM.

As to `COC(=O)C1=C(C(=O)OC)[C@@H]2N(Cc3ccccc3)c3ccccc3[C@@]23C[C@@H](C(=O)OC)N(C(=O)c2cccs2)C3=N1`, the activity in assay [1] is 17.8%; in assay [2] it was -45.8%.

On to `COc1cccc2sc(N(C)c3ccccc3)nc12`, for which the activity was determined as 58.3% in assay [1] and 61.2% in assay [2].

Take `O=C(Nc1ccc2c(c1)OCO2)N1CCN(Cc2ccco2)CC1`: the activity in assay [1] came to 78.8%; in assay [2], 75.2%.

For `Cc1cccc(Nc2nc(N)nc(CCl)n2)c1C`, the activity in assay [1] came out at 99%; in assay [2], 98.3%.

As to `O=C(CSc1nnc(-c2ccc(Br)cc2)o1)Nc1cccc(C(=O)O)c1`, the activity in assay [1] was determined as 60.1%; in assay [2], 68.1%.

As to `Brc1ccc(-c2cn3ccccc3n2)s1`, the figures for the activity in assay [1] and in assay [2] were 52.6% and 38.7%, respectively.

Consider `COc1ccccc1-c1nc(-c2ccccn2)no1`, for which the activity in assay [1] is 76.7%; in assay [2], 72.7%.

Consider `COC(=O)c1ccc2nc(-c3ccc4c(c3)OCO4)cn2c1`, for which the activity was 74.5% in assay [1] and 76% in assay [2].

As for `Cc1ccc(-c2ccccc2NC(=O)CCl)o1`, the activity in assay [1] was 47.4%; in assay [2] it was 64.3%.

`Cc1nc2cc(-c3ccccc3)nn2c(N)c1-c1ccccc1`: the values for the activity in assay [1] and in assay [2] were 59% and 44.4%, respectively.

For the molecule `c1cc(-c2cc3cc(N4CCOCC4)ccc3o2)cs1`, the activity turned out to be 77.3% in assay [1] and 67.4% in assay [2].

Consider `CSc1ccc(/C=C/C(=O)NC(=O)c2ccccc2O)cc1`, for which the activity was found to be 82.5% in assay [1] and 84.7% in assay [2].

On to `O=C(COc1ccc(/C=N/NC(=O)c2cc3ccccc3o2)cc1Br)Nc1ccccc1`, for which the activity stood at 93% in assay [1] and 96.8% in assay [2].

Regarding `O=C(CSc1nnc(NC(=O)c2ccccc2)s1)NCC1CCCO1` (centres undefined), the values for the activity in assay [1] and in assay [2] were 60.9% and 63.2%, respectively.

On to `COc1ccc(-c2ccc(SC)nn2)cc1`, for which the activity in assay [1] was 88.9%; in assay [2], 90.2%.

Consider `Cc1ccc2nc(-c3ccc(N)cc3)sc2c1`, for which the activity in assay [1] worked out at 83.2%; in assay [2], 81.8%.

Take `CN(C)c1ncnc2c1ncn2C1OC(CO)C(O)C1O` (centres undefined): the activity in assay [1] was 57.1%; in assay [2] it was 45.3%.

On to `Cc1cccc(/C=C/c2nc3ccccc3c(=O)[nH]2)c1`, for which the activity in assay [1] amounted to 61.5%; in assay [2], 65%.

Take `CCc1ccc(C(=O)Nc2cc(C)ccc2F)s1`: the results for the activity in assay [1] and in assay [2] were -9.2% and 27.4%, respectively.

For `COCCn1c(C)cc(C(=O)COC(=O)c2ccc(Cl)c(S(N)(=O)=O)c2)c1C`, the activity stood at 52% in assay [1] and 52.4% in assay [2].

Regarding `NC(N)=Nc1ccc(C=C2C=Cc3ccccc32)cc1`, the results for the activity in assay [1] and in assay [2] were 96.6% and 68.5%, respectively.

Turning to `O=C(NC(=S)Nc1ccc(Cl)cn1)c1cccs1`, the activity in assay [1] was 79.4%; in assay [2] it was 76.3%.

For `O=C(CCl)N1CCN(S(=O)(=O)c2ccc3c(c2)CCC3)CC1`, the activity came to 97.7% in assay [1] and 97.1% in assay [2].

For the molecule `COc1cccc(C(=O)/C=C/Nc2cccc(O)c2)c1`, the activity in assay [1] is 86%; in assay [2], 71.5%.

Regarding `O=C(Nc1nnc(SCC(=O)N2CCOCC2)s1)c1ccccc1Cl`, the figures for the activity in assay [1] and in assay [2] were 72.6% and 78.2%, respectively.

Regarding `Cc1cccc(Cn2ncc(Cl)c(Cl)c2=O)c1`, the results for the activity in assay [1] and in assay [2] were 92.2% and 98.9%, respectively.

For `COc1ccc2[nH]c3c(NCCC4=CCCCC4)ncnc3c2c1`, the figures for the activity in assay [1] and in assay [2] were 35.8% and 44.1%, respectively.

In the case of `COc1ccccc1NC(=O)CSc1ccc(-c2ccc(-n3ccnc3)cc2)nn1`, the activity in assay [1] is 47%; in assay [2], 38.6%.

Consider `O=C(Nc1ccccc1)c1cn2ccccc2n1`, for which the activity worked out at 54.9% in assay [1] and 55.7% in assay [2].

For the molecule `COc1cc2nc(N3CCNCC3)nc(N)c2cc1OC`, the activity in assay [1] worked out at 27.5%; in assay [2], 0.125%.

As to `COC(=O)c1ccc2nc(NC(=O)C(C)(C)C)sc2c1`, the activity was 93.2% in assay [1] and 91.2% in assay [2].

For `COc1ccc2c(c1OC)C(=O)N(c1cccc(C)c1)C2`, the activity came to 66.9% in assay [1] and 57.9% in assay [2].

As for `Cc1ccc(S(=O)(=O)NC(=O)NC2=NC(C)(C)N(c3ccc(Cl)c(Cl)c3)C(N)=N2)cc1`, the activity is 77.4% in assay [1] and 84.2% in assay [2].

For `O=C(CCl)Nc1ccccc1Sc1ccccc1`, the figures for the activity in assay [1] and in assay [2] were 83.2% and 87.8%, respectively.

Take `CCOc1ccc2nc(N3C(=O)CNC3=S)sc2c1`: the activity in assay [1] turned out to be 65.2%; in assay [2], 60.6%.

`c1ccn2cc(-c3ccc4c(c3)OCCO4)nc2c1`: the activity in assay [1] came to 89%; in assay [2], 86%.

Consider `O=C(Cn1c2ccccc2c(=O)c2ccccc21)N/N=C/c1cc([N+](=O)[O-])ccc1N1CCCCCC1`, for which the activity stood at 49.8% in assay [1] and 48% in assay [2].

In the case of `COC(=O)CSc1nc2cc(OC)ccc2cc1C#N`, the activity in assay [1] was 75.6%; in assay [2], 70%.

As for `CCC(=O)N1CCN(c2ccc(NC(=O)c3cc4ccccc4o3)cc2Cl)CC1`, the activity in assay [1] is 79.6%; in assay [2] it was 54.4%.

With `O=C1c2cccc3c([N+](=O)[O-])ccc(c23)C(=O)N1c1ccccn1`, the activity came out at 91.4% in assay [1] and 99.4% in assay [2].

For `NC(=O)c1ccsc1NC(=O)c1coc2ccccc2c1=O`, the activity in assay [1] turned out to be 36.1%; in assay [2], 33.8%.

With `CCCCCCN(C(=O)CCl)c1ccccc1`, the activity in assay [1] was determined as 98.8%; in assay [2], 99.2%.

As to `CC(/C=N/NC(=O)c1n[nH]c2c1CCC2)=C\c1ccccc1`, the figures for the activity in assay [1] and in assay [2] were 48.1% and 68.9%, respectively.

Turning to `Cc1ccc(C(=O)Nc2ccc3c(c2)OCO3)cc1`, the activity turned out to be 75.8% in assay [1] and 63% in assay [2].

Turning to `COc1cc(SC#N)ccc1N=Cc1c(C)[nH]n(-c2ccc(C)c(C)c2)c1=O`, the activity worked out at 93% in assay [1] and 97.7% in assay [2].

For `Cc1nc(SCC(=O)Nc2nccs2)c(C#N)c(C)c1C`, the activity in assay [1] came to 90.8%; in assay [2], 92.1%.

Consider `CCN1CCN(Cc2ccc(NC(=O)c3ccc(C)c(NC(=O)c4c[nH]c5cc(C(F)(F)F)ccc5c4=O)c3)cc2C(F)(F)F)CC1`, for which the activity in assay [1] and in assay [2] was 98.8% throughout.
